Results reported in ChEMBL document CHEMBL3988442, “University of Dundee, Small-Polar-MMV Screening Library” (2021).
Screen size: about 69,000 compounds; about 950 (1.4%) showed an effect of 50% or more. This excerpt belongs to a sample that is enriched for strong results.

System: Mycobacterium tuberculosis
Assay: Cornell M. t heat shock assay; also: in the data most compounds retested in dose-response had high values
Assay type: functional, organism-based
Design: dose or concentration left out as unconfirmed

| SMILES | Percent Effect [%] |
| --- | --- |
| CNS(=O)(=O)CCNc1cc(C)nc2cc(C)nn12 | 10.96 |
| COC(=O)c1cccc(CN(C)C(C)c2ccccn2)c1 (configuration not stated) | -7.966 |
| Cc1cc(C(=O)N2CC[C@]3(C[C@@H](OCc4ccccn4)CO3)C2)c(C)o1.O=C(O)C(F)(F)F | 38.17 |
| O=C(O)C(F)(F)F.O=C(O)C(F)(F)F.O=C1COC2(CCN(CC3CCOCC3)CC2)CN1Cc1ccccn1 | -24.93 |
| COCCN1CCOCC2(CCCN(Cc3cccc(F)c3)C2)C1.O=C(O)C(F)(F)F.O=C(O)C(F)(F)F (configuration not stated) | -14.36 |
| CC(=O)Nc1nc(-c2ccccc2)c[nH]1 | -15.03 |
| O=C(O)C(F)(F)F.O=C(c1cnccn1)N1CCC2(CC1)CCN(Cc1ccccn1)C2=O | -24.58 |
| O=C(O)Cn1ccc(=O)c2cc(Cl)ccc21 | 63.91 |
| O=C(CS(=O)(=O)c1ccccn1)NC1CCCc2ccccc21 (configuration not stated) | 34.88 |
| CCn1ncc2c1CN(C(=O)c1cscn1)CC2COC.O=C(O)C(F)(F)F (configuration not stated) | 5.615 |
| CCN1CC2(CCOCC2)c2cc(NS(=O)(=O)CC)ccc21.O=C(O)C(F)(F)F | 51.54 |
| O=C(CC1CC1)N1CCn2cc(Cn3cccn3)nc2C1.O=C(O)C(F)(F)F | -0.6568 |
| CN(C)C(=O)C1(C)CN(Cc2cn(C)c3ccccc23)CCO1 (configuration not stated) | 54.51 |
| CNC(=O)CN1CCOCC2(CCCN(CCc3ccccc3)C2)C1.O=C(O)C(F)(F)F.O=C(O)C(F)(F)F (configuration not stated) | -11.41 |
| CN(C)S(=O)(=O)N1CC[C@]2(C[C@@H](Oc3cccnc3)CO2)C1.O=C(O)C(F)(F)F | -11.53 |
| O=C(O)C(F)(F)F.O=C(O)C(F)(F)F.O=C(c1ccc(F)cc1)N1CCN2C[C@H](OCc3ccccn3)C[C@H]2C1 | 3.711 |
| Cc1cc2c(=O)n3c(nc2s1)CCN(Cc1cnc(C)n1C)CC3.Cl | 0.614 |
| CC[C@H]1CN2CC[C@H]1C[C@@H]2CNC(=O)Nc1ccc(Br)cc1 | 4.849 |
| COCCN1CCC2(CC1)CN(C(=O)N(C)C)c1ccc(C)cc12.O=C(O)C(F)(F)F | -10.15 |
| Cc1cccc(C(=O)N2C[C@@H](C)[C@@]3(CCN(c4ccsc4)C3=O)C2)n1.O=C(O)C(F)(F)F | 5.09 |
| Cl.O=C(Nc1nc2c(s1)CNCC2)NC1CCCC1 | 102.9 |

| SMILES | Percent Effect [%] |
| --- | --- |
| Cc1ccc(N2CCO[C@H]3CN(Cc4ccc(F)cc4)C[C@H]32)nn1.O=C(O)C(F)(F)F.O=C(O)C(F)(F)F | -13.42 |
| Cc1cnn(CCNCc2csc(COc3ccccc3)n2)c1 | 103.7 |
| CN1CCC(CNC(=O)c2ccc(O)nc2)c2ccccc21 (configuration not stated) | 10.05 |
| COCCN1CCc2c(cnc(-c3ccoc3)c2C(=O)O)C1.O=C(O)C(F)(F)F | -43.35 |
| COC(=O)N1CCC2(CC1)N=C(CCC(C)C)NC2=O | 95.71 |
| O=C(Cc1ccccn1)N1CCN2C[C@H](Oc3cncnc3)C[C@H]2C1.O=C(O)C(F)(F)F.O=C(O)C(F)(F)F | 3.514 |
| CCN1CCC(CC(=O)NCC(O)c2cccc(OC)c2)CC1 (configuration not stated) | 93.38 |
| CN(C)C(=O)N1CCN(c2ccc3ccc(C(=O)NC4CC4)cn23)CC1 | -6.605 |
| Cc1cnc2cc(C3CCN(C(=O)c4ccncc4)CC3)[nH]c2n1 | 11.57 |
| CNC(=O)c1cc2c(nc1N(C)C)CCN(c1ncc(C)cn1)CC2.O=C(O)C(F)(F)F | 38.06 |
| Cc1ccc(Oc2c(F)cccc2OC[C@@H](N)CC(C)C)cc1 | 104.6 |
| CO[C@H]1C[C@@H]2CN(C(=O)c3cc4cccc(F)c4[nH]3)C[C@@H]2C1 | 17.75 |
| Cn1ccc(C(=O)Nc2nnc(-c3ccccn3)[nH]2)cc1=O | 24.76 |
| CS(=O)(=O)NCc1cn2c(n1)CN(Cc1cccnc1)CC2.O=C(O)C(F)(F)F.O=C(O)C(F)(F)F | 42.6 |
| CCc1cc(C(=O)N2CCCC(Cc3ccc(NC)nn3)C2)on1 (configuration not stated) | -39.14 |
| CCN1Cc2nccn2CC(COCc2csc(C)n2)C1.O=C(O)C(F)(F)F.O=C(O)C(F)(F)F (configuration not stated) | 34.39 |
| Cc1cc(NCc2cc(C)oc2C(F)(F)F)n2nc(C)cc2n1 | 56.47 |
| CCC(C)NC(=O)CS(=O)(=O)Cc1nc(-c2cccs2)no1 (configuration not stated) | 65.94 |
| CC(C)Cn1cncc1CNC(=O)c1cccc(CC2CCNCC2)c1 | -17.32 |
| Cc1cc(-c2cnn(CCNC(=O)C3CC3)c2C2CC2)on1 | -1.703 |
| CCn1ccnc1CN1CCCC1Cn1cc(C)cn1 (configuration not stated) | 89.45 |

| SMILES | Percent Effect [%] |
| --- | --- |
| O=C(O)C(F)(F)F.O=C(O)C(F)(F)F.c1cncc(N2CCOCC3(CCCN(Cc4cccs4)C3)C2)c1 (configuration not stated) | -22.26 |
| O=C(CCc1ccccc1Br)NS(=O)(=O)c1ccc2c(c1)OCCO2 | 6.065 |
| NCC(c1ccc(Cl)cc1)N1CCc2sccc2C1 (configuration not stated) | 22.77 |
| Cc1noc(C)c1CN1CCn2cc(CNc3ccccn3)nc2C1.O=C(O)C(F)(F)F.O=C(O)C(F)(F)F | 4.3 |
| CNC(=O)CC1CCN(Cc2nc(-c3cccc(Cl)c3)oc2C)CC1 | 52.75 |
| CS(=O)(=O)CC(=O)NCC1OCCc2cn(CC3CC3)nc21 (configuration not stated) | 11.68 |
| CCC(C)NC(=O)Cn1ccc2c(C)nn(CC)c2c1=O (configuration not stated) | -10.24 |
| CCN(CC)S(=O)(=O)N1CCCC1c1cccc(Nc2ncc(C)s2)n1 (configuration not stated) | 70.89 |
| COCCN(C)Cc1cc(Cl)ccc1OCC(O)CN1CCCCCC1 (configuration not stated) | 4.611 |
| COc1cccc(S(=O)(=O)NC(=O)CC2CCCC2)c1 | 1.853 |
| O=C(NC1CC1)[C@H]1C[C@H]2OCC[C@H]2N(Cc2cccnc2)C1.O=C(O)C(F)(F)F.O=C(O)C(F)(F)F | 0.4638 |
| Cc1nnc(CN(C)C2CCCN(Cc3noc(C4CC4)n3)C2)o1 (configuration not stated) | -4.888 |
| Cc1ccc(C(=O)O)cc1-c1cccc(C(C)N(C)C)c1 (configuration not stated) | -8.231 |
| COCCn1c2c(ccc1=O)CC(NCc1cccnc1OC)CC2.O=C(O)C(F)(F)F.O=C(O)C(F)(F)F (configuration not stated) | 19.47 |
| Cc1cc(N(C)C)nc(C2CCCNC2)n1.Cl (configuration not stated) | -4.07 |
| COc1ccc(CN(C)C(=O)c2nnc(CN(C)C)o2)cc1 | -15.5 |
| COc1ccc(-c2cc3nn(CC(N)=O)c(=O)n3c(C)n2)cc1 | 28.25 |
| CCc1cc(N(C)Cc2ccnc(C)c2)n2nc(C)c(C)c2n1 | 28.31 |
| O=C(O)C(F)(F)F.c1ccn(Cc2nnc3n2CCCN(Cc2ccoc2)C3)c1 | -15.36 |
| COc1cc(C(=O)NS(=O)(=O)c2cc(Cl)sc2Cl)ccc1OC(F)F | -14.59 |
